# Test results reported in PubChem BioAssay.
# Where “and” joins values, the source holds several entries; their conditions need not be identical. Equal entries are not always repeated. Records with an inconclusive call do not appear. Calls of active or inactive are those of the source.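 Rule for the calls, unless noted: active = normalized viability below 100% at a tested concentration; inactive = the rest.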
# Columns and labels:
# [1] = viability loss in pontine glioma line – cell-based, SU-DIPG-XXV, MIPE5.0, CellTiter-Glo, qHTS, dose response (AID 1347065; cut-off not given, nearly all actives have AC50 up to about 26 µM;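 note: cells exposed to compound for 48 hours before ATP readout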); details: CellTiter-Glo ATP luminescence
# [2] = SU-DIPG-VI glioma cell viability, MIPE4.0 library, CellTiter-Glo luminescence, qHTS (AID 1347066; cut-off not given, nearly all actives have AC50 up to about 30 µM;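 note: cells exposed to compound for 48 hours before readout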); details: CellTiter-Glo ATP luminescence
# [3] = JHH-DIPG-1 glioma cell viability, MIPE5.0 library, CellTiter-Glo luminescence, qHTS (AID 1347067; cut-off not given, nearly all actives have AC50 up to about 26 µM;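 note: cells exposed to compound for 48 hours before readout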); details: JHH-DIPG-1 glioma viability, CellTiter-Glo ATP luminescence
# [4] = SU-DIPG-XXV glioma cell viability, MIPE5.0 library, qHTS (AID 1347068; cut-off not given, nearly all actives have IC50 up to about 30 µM)
# [5] = phospholipid biosynthesis inhibitors in animal cells, primary screen, cell-based, LOPAC library, screen 4 (AID 1347384; call rule not given here); details: phospholipid biosynthesis inhibition screen, at 10 µM
# [6] = survival rescue of mitochondrial mutant cells in low glucose, primary screen, MELAS cybrids, Rieske KO mouse fibroblasts, CellTiter-Glo (AID 1508586;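 active = mean z-score across replicates of 1.96 or higher in either the MELAS or the Rieske mutant cell line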;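 note: z relative to plate mean and SD of compound and empty wells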)
# [7] = target: NAD(+) hydrolase SARM1 (Homo sapiens) (UniProt Q6SZW1); test: SARM1 TIR NADase inhibitors, cell lysate, NAD-Glo luminescence (AID 1508614;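 active = compound whose remaining NAD level is above about 45 nM, limit read from the data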;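 note: higher remaining NAD means stronger inhibition of SARM1 NADase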); details: SAM-TIR HEK293T lysate NADase, at 1 µM, stronger effect = higher value
# Chain of NAD(+) hydrolase SARM1 (Homo sapiens) (Q6SZW1 whole entry, looked up, the tested form may be a part): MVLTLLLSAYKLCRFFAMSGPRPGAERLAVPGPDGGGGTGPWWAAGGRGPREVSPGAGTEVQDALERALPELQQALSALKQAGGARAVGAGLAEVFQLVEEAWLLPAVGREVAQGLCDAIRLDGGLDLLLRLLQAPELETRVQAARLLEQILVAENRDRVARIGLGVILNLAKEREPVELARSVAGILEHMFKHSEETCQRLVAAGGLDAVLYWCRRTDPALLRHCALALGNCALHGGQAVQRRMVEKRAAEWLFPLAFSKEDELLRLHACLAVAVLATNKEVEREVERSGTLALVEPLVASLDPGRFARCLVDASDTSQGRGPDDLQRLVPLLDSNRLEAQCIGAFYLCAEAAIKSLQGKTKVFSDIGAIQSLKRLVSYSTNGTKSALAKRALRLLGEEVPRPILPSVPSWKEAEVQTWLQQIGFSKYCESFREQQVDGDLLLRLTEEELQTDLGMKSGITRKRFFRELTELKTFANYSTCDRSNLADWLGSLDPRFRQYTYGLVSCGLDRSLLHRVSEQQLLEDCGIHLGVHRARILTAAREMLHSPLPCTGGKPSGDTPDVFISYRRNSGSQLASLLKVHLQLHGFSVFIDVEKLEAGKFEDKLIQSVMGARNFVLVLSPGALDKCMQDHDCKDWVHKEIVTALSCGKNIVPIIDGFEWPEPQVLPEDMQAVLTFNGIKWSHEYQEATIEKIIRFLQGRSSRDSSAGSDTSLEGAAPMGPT
# [8] = target: Mitogen-activated protein kinase 7 (Homo sapiens) (UniProt Q13164); test: ERK5 transactivation activators in reporter cells, primary screen, cell-based, HTS (AID 1508626;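 active = luciferase signal above three times the same-plate solvent-only control wells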;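 note: luciferase driven by Gal4-ERK5 fusion binding five Gal4 sites before minimal TATA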); details: HeLa Gal4-ERK5 transactivation, 18 h, at 5 µM, stronger effect = higher value
# Chain of Mitogen-activated protein kinase 7 (Homo sapiens) (Q13164 whole entry, looked up, the tested form may be a part): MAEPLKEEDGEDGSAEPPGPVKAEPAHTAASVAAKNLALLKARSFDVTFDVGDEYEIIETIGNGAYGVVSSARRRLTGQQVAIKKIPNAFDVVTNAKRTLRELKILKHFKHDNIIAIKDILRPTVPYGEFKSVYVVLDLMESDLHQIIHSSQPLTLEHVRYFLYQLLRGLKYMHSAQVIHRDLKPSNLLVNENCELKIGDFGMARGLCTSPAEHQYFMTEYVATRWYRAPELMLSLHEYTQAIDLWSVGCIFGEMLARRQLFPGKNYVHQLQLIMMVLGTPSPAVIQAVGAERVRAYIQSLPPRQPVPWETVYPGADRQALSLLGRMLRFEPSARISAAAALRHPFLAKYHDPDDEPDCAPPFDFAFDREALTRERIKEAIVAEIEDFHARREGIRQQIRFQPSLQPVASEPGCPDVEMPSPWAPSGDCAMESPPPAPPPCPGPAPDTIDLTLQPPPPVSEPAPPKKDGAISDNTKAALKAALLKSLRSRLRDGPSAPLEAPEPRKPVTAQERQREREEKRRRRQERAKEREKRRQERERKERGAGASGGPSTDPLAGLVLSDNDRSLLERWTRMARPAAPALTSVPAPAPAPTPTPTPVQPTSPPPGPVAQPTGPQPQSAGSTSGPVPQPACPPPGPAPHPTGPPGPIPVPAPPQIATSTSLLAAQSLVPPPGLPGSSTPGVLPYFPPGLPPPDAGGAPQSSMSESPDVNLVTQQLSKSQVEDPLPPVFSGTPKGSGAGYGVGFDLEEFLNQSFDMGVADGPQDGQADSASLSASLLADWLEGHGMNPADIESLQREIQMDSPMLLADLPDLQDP
# [9] = ovarian cancer cell viability with rucaparib, profiling panel, oncology-focused library, rucaparib conditional (AID 1508598); details: patient-derived ovarian cancer cells, CellTiter-Glo viability, 144 h, stronger effect = lower value
# [10] = LFS_MB_P medulloblastoma growth inhibition, cell-based, chromothripsis tumors, cisplatin or BGB combos (AID 1671449; in the data active = inhibition above about 80%;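 note: cells exposed for 96 hours; 0% = vehicle DMSO and 100% = killing by high DMSO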); details: LFS_MB_P medulloblastoma cells
# [11] = HDN33 neuroblastoma growth inhibition, cell-based, chromothripsis tumors, cisplatin or BGB combos (AID 1671450; in the data active = inhibition above about 80%;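 note: cells exposed to compound for four days; 0% = vehicle DMSO and 100% = cell killing by high DMSO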); details: HDN33 neuroblastoma cells, stronger effect = higher value
# [12] = ICB984 medulloblastoma cell growth inhibition, synergistic combos for chromothripsis tumors, cisplatin or BGB combos (AID 1671451; call rule not given here;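 note: cells exposed for 96 hours before readout; 0% = vehicle DMSO and 100% = killing by high DMSO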); details: ICB984 medulloblastoma cells, drug combinations, stronger effect = higher value
# [13] = LFS_MB_1R medulloblastoma cell growth inhibition, synergistic combos for chromothripsis tumors, cisplatin or BGB combos (AID 1671452; in the data active = inhibition above about 80%;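 note: cells exposed for 96 hours before readout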); details: LFS_MB_1R medulloblastoma cells, stronger effect = higher value
# [14] = HTB85 osteosarcoma cell growth inhibition, synergistic combos for chromothripsis tumors, BGB or cisplatin IC20 combos (AID 1671453; in the data active = inhibition above about 80%;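 note: cells exposed for 96 hours before readout; 0% = vehicle DMSO and 100% = high DMSO killing control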); details: HTB85 osteosarcoma cells, drug combinations, stronger effect = higher value
# [15] = CRL2098 osteosarcoma cell growth inhibition, synergistic combos for chromothripsis tumors, BGB or cisplatin IC20 combos (AID 1671454; in the data active = inhibition above about 80%;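 note: cells exposed for 96 h before readout; 0% = vehicle DMSO and 100% = killing by high DMSO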); details: CRL2098 osteosarcoma cells, drug combinations, stronger effect = higher value
# [16] = HD-MB03 medulloblastoma cell growth inhibition, synergistic combos for chromothripsis tumors, BGB or cisplatin IC20 combos (AID 1671455; in the data active = inhibition above about 83%;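 note: 0% = vehicle DMSO and 100% = high DMSO as cytotoxic control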); details: HD-MB03 medulloblastoma cells, stronger effect = higher value
# [17] = MELAS cybrid survival, CellTiter-Glo 48 h, stronger effect = higher value
# [18] = Rieske KO mouse fibroblast survival, CellTiter-Glo 72 h
# [19] = measured here: combination with BGB IC40, at 0.05 µM
smiles,measurement,setting,value
COc1ccc(CCN(C)CCCC(C#N)(c2ccc(OC)c(OC)c2)C(C)C)cc1OC (configuration not stated),outcome,[1],inactive
same,outcome,[2],inactive
same,outcome,[3],inactive
same,outcome,[4],inactive
same,outcome,[5],inactive
same,z-score,[6]; [17],-1.23 (inactive) and 0.18 (inactive) and -0.391 (inactive)
same,z-score,[6]; [18],-2.03 and 0.282 and -0.248
same,remaining NAD,[7],10 nM (inactive)
same,luciferase signal,[8],96 AU (inactive)
CCOC(=O)c1ncn2c1CN(C)C(=O)c1cc(F)ccc1-2,outcome,[1],inactive
same,outcome,[2],inactive
same,outcome,[3],inactive
same,outcome,[4],inactive
same,outcome,[5],inactive
same,z-score,[6]; [17],0.109 (inactive) and 0.0778 (inactive)
same,z-score,[6]; [18],0.977 and -0.775
same,remaining NAD,[7],10 nM (inactive)
same,luciferase signal,[8],60 AU (inactive)
Cc1nc2ccc(CN(C)c3ccc(C(=O)N[C@@H](CCC(=O)O)C(=O)O)s3)cc2c(=O)[nH]1,outcome,[1],inactive
same,outcome,[2],inactive
same,outcome,[3],inactive
same,outcome,[4],inactive
same,z-score,[6]; [17],-0.789 (inactive)
same,z-score,[6]; [18],-1.02
same,viability,"[9]; at 0.000305 µM, OCI-C5x cells, with rucaparib 10 µM, 100% = cells with rucaparib alone",114% (inactive)
same,viability,"[9]; at 0.000305 µM, OCI-C5x cells, without rucaparib",92.6% (active)
same,viability,"[9]; at 0.000305 µM, OCI-P5x cells, with rucaparib 20 µM, 100% = cells with rucaparib alone",107% (inactive)
same,viability,"[9]; at 0.000305 µM, OCI-P5x cells, without rucaparib",104% (inactive)
same,viability,"[9]; at 0.00122 µM, OCI-C5x cells, with rucaparib 10 µM, 100% = cells with rucaparib alone",115% (inactive)
same,viability,"[9]; at 0.00122 µM, OCI-C5x cells, without rucaparib",84.6% (active)
same,viability,"[9]; at 0.00122 µM, OCI-P5x cells, with rucaparib 20 µM, 100% = cells with rucaparib alone",108% (inactive)
same,viability,"[9]; at 0.00122 µM, OCI-P5x cells, without rucaparib",106% (inactive)
same,viability,"[9]; at 0.00488 µM, OCI-C5x cells, with rucaparib 10 µM, 100% = cells with rucaparib alone",72.8% (active)
same,viability,"[9]; at 0.00488 µM, OCI-C5x cells, without rucaparib",55.7% (active)
same,viability,"[9]; at 0.00488 µM, OCI-P5x cells, with rucaparib 20 µM, 100% = cells with rucaparib alone",114% (inactive)
same,viability,"[9]; at 0.00488 µM, OCI-P5x cells, without rucaparib",109% (inactive)
same,viability,"[9]; at 0.0195 µM, OCI-C5x cells, with rucaparib 10 µM, 100% = cells with rucaparib alone",19.2% (active)
same,viability,"[9]; at 0.0195 µM, OCI-C5x cells, without rucaparib",17.1% (active)
same,viability,"[9]; at 0.0195 µM, OCI-P5x cells, with rucaparib 20 µM, 100% = cells with rucaparib alone",116% (inactive)
same,viability,"[9]; at 0.0195 µM, OCI-P5x cells, without rucaparib",110% (inactive)
same,viability,"[9]; at 0.0781 µM, OCI-C5x cells, with rucaparib 10 µM, 100% = cells with rucaparib alone",16.3% (active)
same,viability,"[9]; at 0.0781 µM, OCI-C5x cells, without rucaparib",17.6% (active)
same,viability,"[9]; at 0.0781 µM, OCI-P5x cells, with rucaparib 20 µM, 100% = cells with rucaparib alone",118% (inactive)
same,viability,"[9]; at 0.0781 µM, OCI-P5x cells, without rucaparib",111% (inactive)
same,viability,"[9]; at 0.313 µM, OCI-C5x cells, with rucaparib 10 µM, 100% = cells with rucaparib alone",15.6% (active)
same,viability,"[9]; at 0.313 µM, OCI-C5x cells, without rucaparib",19.3% (active)
same,viability,"[9]; at 0.313 µM, OCI-P5x cells, with rucaparib 20 µM, 100% = cells with rucaparib alone",119% (inactive)
same,viability,"[9]; at 0.313 µM, OCI-P5x cells, without rucaparib",111% (inactive)
same,viability,"[9]; at 1.25 µM, OCI-C5x cells, with rucaparib 10 µM, 100% = cells with rucaparib alone",14.5% (active)
same,viability,"[9]; at 1.25 µM, OCI-C5x cells, without rucaparib",17.5% (active)
same,viability,"[9]; at 1.25 µM, OCI-P5x cells, with rucaparib 20 µM, 100% = cells with rucaparib alone",111% (inactive)
same,viability,"[9]; at 1.25 µM, OCI-P5x cells, without rucaparib",116% (inactive)
same,viability,"[9]; at 5 µM, OCI-C5x cells, with rucaparib 10 µM, 100% = cells with rucaparib alone",16.1% (active)
same,viability,"[9]; at 5 µM, OCI-C5x cells, without rucaparib",19.3% (active)
same,viability,"[9]; at 5 µM, OCI-P5x cells, with rucaparib 20 µM, 100% = cells with rucaparib alone",124% (inactive)
same,viability,"[9]; at 5 µM, OCI-P5x cells, without rucaparib",113% (inactive)
same,inhibition,"[10]; at 0.5 µM, stronger effect = higher value",-8.68% (inactive)
same,inhibition,"[10]; measured here: combination with BGB IC20, at 0.005 µM",-6.5%
same,inhibition,"[10]; measured here: combination with BGB IC40, at 0.005 µM",-33.6%
same,inhibition,[10]; [19],2.07%
same,inhibition,"[10]; measured here: combination with cisplatin, at 0.5 µM, stronger effect = higher value",-25.4%
same,inhibition,"[10]; measured here: combination with cisplatin, at 5 µM, stronger effect = higher value",-36.4%
same,inhibition,"[11]; BGB combo, at 5 µM",77.1%
same,inhibition,[11]; at 0.5 µM,77.4% (inactive)
same,inhibition,"[11]; cisplatin combo, at 5 µM",75.6%
same,inhibition,"[11]; measured here: with BGB IC20 combination, at 0.5 µM",75.7%
same,inhibition,"[11]; measured here: with cisplatin IC20 combination, at 0.5 µM",73.8%
same,inhibition,"[11]; single agent, at 5 µM",82.5%
same,inhibition,"[12]; BGB IC20 combo, at 0.005 µM",-19.7%
same,inhibition,"[12]; BGB IC40 combo, at 0.005 µM",-58.4%
same,inhibition,"[12]; BGB IC40 combo, at 0.05 µM",-47.3%
same,inhibition,[12]; at 0.5 µM,-21.4% (inactive)
same,inhibition,"[12]; cisplatin combo, at 0.05 µM",-53.1%
same,inhibition,"[12]; cisplatin combo, at 0.5 µM",-23.4%
same,inhibition,"[12]; cisplatin combo, at 5 µM",-41.1%
same,inhibition,"[12]; measured here: 5 uM single agent, at 5 µM",-8.4%
same,inhibition,[13]; at 0.5 µM,-22.3% (inactive)
same,inhibition,[13]; [19],-24.2%
same,inhibition,"[13]; measured here: combination with cisplatin, at 0.5 µM",-26.4%
same,inhibition,"[13]; measured here: combination with cisplatin, at 5 µM",-6.83%
same,inhibition,[14]; at 0.5 µM,-11% (inactive)
same,inhibition,"[14]; measured here: with BGB IC20, at 0.5 µM",-19.6%
same,inhibition,"[14]; measured here: with BGB IC20, at 5 µM",-9.72%
same,inhibition,"[14]; measured here: with cisplatin IC20, at 0.5 µM",-17.6%
same,inhibition,"[14]; measured here: with cisplatin IC20, at 5 µM",2.95%
same,inhibition,"[14]; single agent, at 5 µM",10.6%
same,inhibition,[15]; at 0.5 µM,54.5% (inactive)
same,inhibition,"[15]; measured here: combination with BGB at IC20, at 0.5 µM",35.1%
same,inhibition,"[15]; measured here: combination with cisplatin at IC20, at 0.5 µM",62.3%
same,inhibition,[16]; at 0.5 µM,78.5% (inactive)
same,inhibition,"[16]; measured here: combo with BGB at IC20, at 0.5 µM",71.9%
same,inhibition,"[16]; measured here: combo with cisplatin at IC20, at 0.5 µM",79.7%
